Compounds with a hit are over-represented: about 12% of the library has one in this group of screens.
L3MBTL1 block: qHTS Assay for the Inhibitors of L3MBTL1. Lethal(3)malignant brain tumor-like protein 1 (Homo sapiens), Q9Y468. AlphaScreen L3MBTL1–H3K9me1 peptide binding. Potency, µM (titrated, usually from 57.1 µM), hits mostly inhibitors. hit rate 0.66% among 230,000. AID 485360, 2010; note: nearly all actives have a fitted effect of over 60% in size
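AlphaScreen assay: L3MBTL1 (50 nM final) was preincubated 30 min at room temperature with biotinylated H3(1-15)K9me1 peptide (75 nM final), then 30 min with library compounds; streptavidin donor and nickel chelate acceptor beads (10 ug/mL final) added, 30 min dark.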
HP1b binding inh: HTS for Inhibitors of HP1-beta Chromodomain Interactions with Methylated Histone Tails | Chromobox protein homolog 1 (Homo sapiens), P83916 | AlphaScreen HP1-beta / biotin-H3K9me3 peptide binding | Potency, µM (top dose mostly 114 µM), hits mostly inhibitors | hit rate 0.56% among 390,000; note: nearly all actives have a fitted effect of over 70% in size
Target sequence (P83916 whole entry, looked up): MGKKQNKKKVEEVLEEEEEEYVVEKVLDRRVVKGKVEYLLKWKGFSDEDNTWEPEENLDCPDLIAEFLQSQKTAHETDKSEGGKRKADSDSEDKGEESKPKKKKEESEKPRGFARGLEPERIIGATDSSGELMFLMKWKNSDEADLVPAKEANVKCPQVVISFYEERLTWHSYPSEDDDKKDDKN
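HP1-beta protein (50 nM final) preincubated 30 min at room temperature with biotinylated H3(1-18)K9me3 peptide (50 nM) in PBS pH 7.4, 0.01% Tween-20, then compound added for 30 min. AlphaScreen streptavidin donor/nickel chelate acceptor beads (10 ug/mL final), 30 min dark, luminescence read.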
G9a inh: qHTS Assay for Inhibitors of Histone Lysine Methyltransferase G9a; G9a H3K9 monomethylation, AlphaScreen, 2 h; hit rate 8.8% among 350,000; Potency, µM (titrated, usually from 102 µM), hits mostly inhibitors; note: nearly all actives have a fitted effect of over 75% in size
Target sequence (Q96KQ7 913-1193 limits assumed): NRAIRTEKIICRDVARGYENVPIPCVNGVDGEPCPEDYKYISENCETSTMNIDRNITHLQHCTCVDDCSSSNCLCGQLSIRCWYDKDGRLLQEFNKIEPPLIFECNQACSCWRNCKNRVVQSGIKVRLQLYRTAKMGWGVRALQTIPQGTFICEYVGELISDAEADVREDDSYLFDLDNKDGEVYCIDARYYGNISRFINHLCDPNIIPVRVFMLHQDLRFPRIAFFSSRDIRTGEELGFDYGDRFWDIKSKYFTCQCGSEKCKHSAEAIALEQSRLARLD
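Methyltransferase reactions run at room temperature for 2 h (20 nM enzyme, 500 nM biotin-H3K9 peptide, 20 uM SAM) after a 15 min compound preincubation; product detected by AlphaScreen beads and anti-H3K9me1 antibody.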
Sfp inh: qHTS Assay for Inhibitors of Bacillus subtilis Sfp phosphopantetheinyl transferase (PPTase) | 4'-phosphopantetheinyl transferase ffp (Bacillus subtilis), Q9F4F7 | Biochemical Sfp PPTase activity, qHTS | Potency, µM, most hits filed as inhibitors | hit rate 3.5% among 310,000;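 note: the enzyme is Sfp with the accession as filed and its product quenches rhodamine fluorescence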
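Buffer: 50 mM Hepes-Na pH 7.6, 10 mM MgCl2, 0.01% Nonidet P-40, 0.01% BSA. Enzyme 15 nM, pre-exposed to compound 15 min; substrates then added and fluorescence change tracked over 30 min.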
JMJD2A Tudor inh: qHTS Assay for Inhibitors of JMJD2A-Tudor Domain | hit rate 4.4% among 390,000 | AlphaScreen JMJD2A-Tudor / H3K4me3 peptide binding | Potency, µM (top dose mostly 114 µM), usual class: inhibitors | AID 504339, 2011; note: nearly all actives have a fitted effect of over 50% in size
BAZ2B block: qHTS Assay for Inhibitors of BAZ2B; AID 504333, 2011; Bromodomain adjacent to zinc finger domain protein 2B (Homo sapiens), Q9UIF8; Potency, µM (top dose mostly 114 µM), actives largely listed as inhibitors; AlphaScreen BAZ2B-H3K14Ac peptide displacement; hit rate 4.4% among 360,000; note: nearly all actives have a fitted effect of over 60% in size
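BAZ2B 50 nM plus b-H3(5-23)K14Ac 50 nM, PBS pH 7.4/0.01% Tween-20, 30 min RT; compound added (max 110 uM), 30 min RT; streptavidin donor/Ni-chelate acceptor beads 10 ug/mL final, 20 min dark; AlphaScreen read.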
Hits are given with their value; - = inactive; ? = inconclusive; . = no result shown; [ ] = remark or other dose. Calls come from the whole dose curve; as a rule, active = well fitted curve in the direction sought with a large enough effect; inconclusive = small, poorly fitted or top-dose-only effect, or another doubt; inactive = no such curve, though single readings can be large; an effect the other way counts as inactive or inconclusive.

SMILES | L3MBTL1 block | HP1b binding inh | G9a inh | Sfp inh | JMJD2A Tudor inh | BAZ2B block
Cc1ccc(S(=O)(=O)NC(=O)c2ccc(Br)o2)c(C)c1 | - | - | - | - | - | -
COc1cc(OC)c(NC(=O)c2cc(CN3CCOCC3)on2)cc1Cl | . | ? | - | . | - | -
O=C(COC(=O)CCN1C(=O)/C(=C\C=C\c2ccccc2)SC1=S)Nc1cc(F)ccc1F | -[11.4 µM] | ? | ? | - | 39.8µM | 20µM
CC1(C)CC(=O)C=C(Nc2ccc(Cl)c(Br)c2)C1 | - | - | - | - | - | -
COc1ccc(-c2ccc3ccccc3n2)cc1 | - | - | -[12.7 µM] | - | - | -
NCC(=O)N[C@@H](CCCN=C(N)N)C(=O)NCC(=O)N[C@@H](CCC(=O)O)C(=O)N[C@@H](CO)C(=O)O | . | . | . | - | . | .
Clc1ccc2nc(N3CCNCC3)nc(-c3ccccc3)c2c1 | - | - | - | - | - | -
COC1=C(Nc2ccc(OC)cc2)C(=O)c2ccccc2C1=O | 28µM | 22µM | 10µM | ? | 20µM | 8.9µM
CCCCCCCC/C=C\CCCCCCCC(=O)NCCCC(=O)O | . | . | . | - | . | .
COc1cccc(CNC(=O)c2ccc3c(c2)nc2n3CCC(C)C2)c1OC (centres undefined) | . | - | - | . | - | -
CCc1ccccc1OCCCCCNCCO | - | - | -[12.7 µM] | - | - | -
COc1ccc(-c2ccn(-c3cccc(F)n3)n2)cc1 | . | - | 14µM | - | ? | -
COc1ccccc1NC(=O)Cn1c(=O)n(Cc2nc(C)no2)c(=O)c2cc3c(cc21)OCO3 | . | - | - | . | - | -
Cc1ccc(NC(=O)C(NC2CCCc3ccccc32)c2ccccc2)c([N+](=O)[O-])c1 (centres undefined) | - | 25µM | 11µM | - | 4.5µM | 45µM
CCN(CC)CCN(C(=O)c1ccc(S(=O)(=O)N(C)C2CCCCC2)cc1)c1nc2ccc(OC)cc2s1 | . | - | ? | - | ? | -
COC(=O)CC1=C(C(=O)OC)C(c2cccs2)C(C#N)=C(N)O1 (centres undefined) | - | - | ? | ? | - | -
Cc1cccc(NC(=S)NNC(=S)NC2CCCCC2)c1C | - | - | 1.3µM | ? | - | -
Nc1cccc(CN2CCCC2)c1 | - | - | . | - | - | -
COc1cc(OC)cc(-c2nc3nc(C)c(CCC(=O)Nc4ccc(C)cc4C)c(C)n3n2)c1 | . | - | - | . | - | -
COc1ccc(C(=O)CSc2nc3cc(C(=O)NC4CCCC4)ccc3c(=O)n2CC2CCCO2)cc1 (centres undefined) | . | - | - | . | - | -
CCOc1ccc(-n2c(-c3ccc(OC)cc3)cc3c2CC(C)(C)CC3=O)cc1 | . | - | 14µM | . | 16µM | 13µM
CCOC(=O)C1CCCCN1Cc1cc(Cl)ccc1O (centres undefined) | . | - | - | - | - | -
O=C(Nc1nnc(-c2ccco2)o1)c1ccc2ccccc2c1 | - | - | - | - | - | -
CCOc1ccccc1NC(=O)CN1C(=O)COc2ccc(S(=O)(=O)N3CCCCCC3)cc21 | . | - | - | . | - | -
O=C(CSc1cn(CC(=O)N2CCCCCC2)c2ccccc12)Nc1ccccc1F | . | - | ? | . | - | -
SMILES | L3MBTL1 block | HP1b binding inh | G9a inh | Sfp inh | JMJD2A Tudor inh | BAZ2B block
Cc1ccccc1C(=O)NCC(=O)NNC(=S)NC(=O)c1ccccc1 | - | - | 1.1µM | - | - | -
NC1C(O)OC(CO)[C@@H](O)[C@@H]1O[C@H]1O[C@@H](C(=O)O)C(O)C(O)C1O (some centres undefined) | . | . | . | - | . | .
COc1ccc(NC2c3ccccc3C(=O)N2Cc2ccccc2Cl)cc1OC (centres undefined) | - | ? | 50µM | - | -[11.4 µM] | ?
COc1cc(/C=C(\C#N)C(=O)c2c[nH]c3ccccc23)cc(OC)c1O | . | ? | 11µM | - | 50µM | .
CCN1C(=O)C(CC(=O)Nc2ccc(OC)cc2)N(CCN2CCOCC2)C1=S (centres undefined) | - | - | - | - | - | -
Cn1nnnc1SCCCNCc1ccccc1OCc1ccc(F)cc1 | . | - | - | . | - | -
CCOc1ccc(CNC(=O)CN2C(=O)C(c3ccccc3)Oc3cccnc32)cc1 (centres undefined) | . | - | - | - | - | 71µM
CCC(C)c1ccc(O)c(NC(=O)c2cccnc2)c1 (centres undefined) | . | - | 50µM | - | - | -
O=c1c2cc3c(cc2[nH]c(=S)n1CCN1CCOCC1)OCO3 | - | - | ? | - | 35.5µM | ?
CCNC(=S)NN=C1CCC(C(C)(C)C)CC1 (centres undefined) | . | - | ? | 50µM | - | 79µM
CCOc1cccc2sc(N(CCCN(C)C)C(=O)c3ccc(S(=O)(=O)N4CCCCCC4)cc3)nc12 | . | - | - | - | ? | -
Cc1ccc(C)c(-n2c(C)cc(/C=N/NC(=O)c3c(C)nc4cc(C)ccn34)c2C)c1 | ? | - | ? | - | 40µM | -
COc1ccc(-c2csc3nc(-c4cccnc4)nc(Cl)c23)cc1OC | - | - | ? | 25.1µM | - | -
O=[N+]([O-])c1ccccc1-c1cc(-c2ccccc2O)n[nH]1 | - | - | - | - | - | ?
Nc1nn(-c2ccccc2)c(N)c1N=Nc1ccccc1F | - | - | ? | - | ? | 35.5µM
COc1ccc(OC)c(C2C(C(=O)c3ccco3)=C(O)C(=O)N2CCN2CCOCC2)c1 (centres undefined) | . | . | . | - | . | ?
Cc1ccc(C2C(C#N)=C(N)Oc3n[nH]c(-c4cccnc4)c32)o1 (centres undefined) | . | - | 79µM | - | - | ?
CC1CCN(CCOc2cc(Cl)ccc2Cl)CC1 | - | ? | ? | - | 3.5µM | 50µM
CN1CCN(C(=O)CCN2C(=O)/C(=C/c3cccc(Br)c3)SC2=S)CC1 | . | - | 25.1µM | - | - | -
CCc1nn(CC(=O)N2CCN(c3cccc(C)c3C)CC2)c(=O)c2cc3sccc3n12 | . | - | - | . | - | -
COc1ccc(OC)c(-c2c3c([nH]c(=S)c2C#N)CCCC3)c1 | -[11.4 µM] | - | ? | 22.4µM | - | ?
Cc1[nH]n(-c2ccc([N+](=O)[O-])cc2)c(=O)c1C=NCCc1ccc(S(N)(=O)=O)cc1 | - | - | - | - | - | -
Cc1ccc(-c2nc3c(c(SCC(=O)Nc4cccc(C(=O)O)c4)n2)Cc2cccc(C)c2O3)cc1 | 5.62µM | ? | 10µM | . | 3.16µM | 7.08µM
Cc1ccc2nc(SCC(=O)NCc3ccc(F)cc3)[nH]c2c1 | . | - | - | - | - | -

Screening results deposited in PubChem by National Center for Advancing Translational Sciences (NCATS).
